Among the data in PubChem BioAssay (EPA / NIEHS) are outcome and AC50 values, retold here.

Results filed as inconclusive are left out. Calls of active or inactive are those of the source. Rule for the calls, unless noted: active = hit-call score of the fitted dose curve at least 0.9, where 1 is the maximum; inconclusive = response in the unintended direction; inactive = score below 0.9.

A short description of one test: IUF_NPC2-5_viability_120hr: Viability Assessment at 120 hours in the Leibniz Research Institute for Environmental Medicine (IUF) Neural Progenitor Cell Migration and Differentiation Assay (NPC2-5) (AID 2284312; active = hit-call score of the fitted dose curve at least 0.9, where 1 is the maximum; inactive = score below 0.9). The method in brief:
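Alamar blue resorufin fluorescence read after 5 days of differentiation, with compound present from day 0 and replenished at day 3. Primary hNPC spheres on laminin-coated plates, 37C; seven concentrations plus solvent control, fitted against DMSO.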
With `OC[C@@H](O)[C@@H](O)[C@H](O)[C@H](O)CO`, the call was inactive. On the same count and under the same terms, as for `C[Si]1(C)O[Si](C)(C)O[Si](C)(C)O[Si](C)(C)O1`, the entry is “inactive”. Consider `CC(=O)Oc1ccccc1C(=O)O`, for which the molecule was classed as inactive.

Another test can be described thus: VALA_TUBIPS_Antagonist_TubuleLength: VALA Sciences human iPS-derived Endothelial Tubule Formation (TUBIPS) Antagonist Assay (AID 2284313). The method in brief:
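Cells grown 3 days with 10 ng/ml VEGF, then exposed to compounds in VEGF medium for another 3 days. After fixation, nuclear stain and CD31 immunofluorescence imaging gave mean total tubule length against 0.1% DMSO; suramin (100 uM) inhibition control.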
For the molecule `O=c1c(O)c(-c2ccc(O)c(O)c2)oc2cc(O)cc(O)c12`, the result was inactive.

For the molecule `OC[C@@H](O)[C@@H](O)[C@H](O)[C@H](O)CO`, the call was inactive. Consider `CCCCC(CC)COC(=O)CC(C(=O)OCC(CC)CCCC)S(=O)(=O)O` (configuration not stated), for which the molecule was called inactive. With `Cc1cc(NC(=O)C(=O)O)cc(C)c1Oc1ccc(O)c2c1CCC2`, the molecule was called inactive. Regarding `COC(=O)c1ccc(O)cc1`, the outcome was inactive.

`CCCc1cc(=O)[nH]c(=S)[nH]1`: the molecule was called inactive.

The nature of another test: VALA_MIGHUV2_CellCount: Viability Assessment in the VALA Sciences human Umbilical Vein Endothelial Cell Migration (MIGHUV) Assay, Area of Scratch Wound after Recovery (AID 2284314). The method in brief: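 Scratch-wounded HUVEC monolayers received test chemical within 30 min, 6-point concentration response in triplicate, 0.1 % DMSO vehicle. After 24 h wound recovery, fixed cells were Hoechst-stained and nuclei imaged; loss of signal versus DMSO indicates reduced viability.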
In the case of `OC[C@@H](O)[C@@H](O)[C@H](O)[C@H](O)CO`, the result was inactive.

Regarding `CCCCC(CC)COC(=O)CC(C(=O)OCC(CC)CCCC)S(=O)(=O)O` (configuration not stated), the AC50 (commonly the midpoint of the concentration-response curve, whichever way the signal moves) was 50 µM (active). On to `Oc1ccc2ccccc2c1N=Nc1ccccc1`, for which the molecule was classed as inactive.
